Mtb hypoxia inh = inhibitors of hypoxia-regulated fluorescent reporter in Mycobacterium tuberculosis; M. tuberculosis hypoxia-regulated fluorescent reporter, fluorescence; fluorescence inhibition, % (concentration not given with the values); actives 0.1% (n = 300,000); AID 1159583; in the data active means fluorescence inhibition mostly above about 23%, no sharp cut-off; inactive means mostly below about 17%
ugtP null kill = compounds lethal to S. aureus RN4220 ugtP deletion mutant | growth inhibition, % (no concentration beside the values) | AID 1259309 | actives 0.54% (n = 330,000) | OD600 growth, 16 h; in the data active means growth inhibition above about 68%;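 further: plate controls were untreated wells for no effect and antibiotic for full effect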
Sa RN4220 lethal = kills Staphylococcus aureus RN4220; inhibition, % (no concentration beside the values); actives 0.33% (n = 330,000); S. aureus RN4220 growth, OD600, 16 h; in the data active means inhibition above about 85%;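 further: plate controls were untreated cells for no effect and reference antibiotic for full effect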
CCHF vOTU inh-1 = blocks the CCHF virus ovarian tumor domain protease | CCHFV vOTU protease, Pep-AMC fluorescence | inhibition, % at 11.5 µM | actives 0.55% (n = 370,000) | AID 651958; further: 0% = vehicle wells with enzyme and 100% = no enzyme wells
PriA SSB inh = K. pneumoniae PriA-SSBct interaction inhibition; AlphaScreen SSBct-PriA binding, biotinylated peptide; AID 1272365; inhibition, % at 33 µM; actives 0.6% (n = 430,000); in the data active means inhibition mostly above about 37%, no sharp cut-off; inactive means mostly below about 20%;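 further: plate controls were negative control peptide for no effect and reference peptide for full effect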
CCHF vOTU inh-2 = CCHFV vOTU protease inhibition, confirmation; actives 17% (n = 1,900); inhibition, % at 11.5 µM; Recombinant CCHFV vOTU, Pep-AMC fluorescence; shares compounds with CCHF vOTU inh-1
Numbers without * were called inactive; i = inactive; nt = no result shown. A selection: hits, their analogues and other compounds. The true share with any hit is near 1.4%. Unless noted, no stated cut-off is given here; in the data, active means inhibition above about 30%; inactive means the rest.

SMILES | Mtb hypoxia inh | ugtP null kill | Sa RN4220 lethal | CCHF vOTU inh-1 | PriA SSB inh | CCHF vOTU inh-2
CCCC[n+]1ccn(C2=C([O-])c3ccccc3C(=O)/C2=N\S(=O)(=O)c2ccccc2)c1 | 18.8 | 1.2 | 9.8 | 58.2* | nt | 53.8*
CO[C@@](C)(CNS(=O)(=O)c1ccccc1Cl)c1cccc(Cl)c1 | nt | nt | nt | nt | -9.0 | nt
COc1cc(C=NNC(=O)c2ccc(CN(C)S(=O)(=O)c3ccc(C)cc3)cc2)ccc1O | -13.0 | -1.8 | 4.7 | nt | -9.0 | nt
COc1cc(/C=N/N=C(N)N)ccc1OCc1ccccc1Cl | nt | nt | nt | 9.2 | nt | nt
C=C(C)C(=O)Nc1cccc(C2=NOC3(C2)CC(C(N)=O)N(C(=O)c2cc([N+](=O)[O-])cc([N+](=O)[O-])c2C)C3)c1 (centres undefined) | 6.0 | -11.0 | 0.2 | nt | nt | nt
O=C(NNc1cccc(Cl)n1)Nc1ccc(Cl)cc1 | 9.4 | 0.8 | 2.4 | 42.1* | -7.4 | -15.9
CCOC(=O)Cn1nc(-c2ccccc2)nc1-c1ccccc1 | 13.4 | 8.1 | 3.0 | -5.2 | -14.3 | nt
COc1ccc(/C=C/C(=O)OCC(=O)NC2CCCC2)c(OC)c1 | 9.7 | 46.9 | 3.5 | 10.9 | 1.2 | nt
COc1ccc(C2NN(Cc3ccccc3)C3C(=O)N(Cc4ccccc4)C(=O)C23)cc1 (centres undefined) | nt | nt | nt | nt | 21.0 | nt
CCCN(C(=O)Cc1nc(N)n[nH]1)C1(C(=O)Nc2c(C)cccc2C)CCCCC1 | 2.7 | -5.0 | -1.4 | 38.5* | -7.7 | -23.8
CC1(C)OC(c2ccccc2)=C/C(=C/C=C2C(=O)NC(=O)NC2=O)O1 | 5.2 | -2.8 | 0.6 | 30.3* | 34.1 | -1.1
CCOC(=O)c1ccc(OCC2c3cc(OC)c(OC)cc3CCN2C(=O)c2ccccc2Cl)cc1 (centres undefined) | nt | nt | nt | nt | 10.0 | nt
O=C1C(=O)c2ccccc2-c2ccccc21 | nt | nt | nt | 113.9* | 13.9 | 96.2*
COc1cc(N=C2C(=O)N3c4c(cccc42)C(C)=CC3(C)C)cc(OC)c1 | 5.7 | -1.5 | 5.5 | 3.9 | 6.8 | nt
CCOC(=O)c1c(C)oc2c1c(C=NCC1CCCO1)c(O)c1ccccc12 (centres undefined) | nt | nt | nt | 35.4* | -5.0 | 53.3*
CCCCC[C@@H](C)N1C[C@H](COCc2ccccc2)Oc2cc(N3CC[C@@H](N(C)C)C3)ccc2S1(=O)=O | nt | nt | nt | 15.4 | nt | nt
O=C(Cc1noc2ccccc12)N1CCC[C@H](Cc2nc(C3CC3)no2)C1 | nt | nt | nt | nt | -10.0 | nt
Cc1cccc(NC(=O)CN2C(=O)S/C(=C\c3ccc(O)c([N+](=O)[O-])c3)C2=O)c1 | 13.5 | 2.2 | -5.3 | 30.6* | 8.5 | 1.7
CCCC[C@@H]1C=C(C(=O)O)[C@H](c2ccc(CC)cc2)N1S(=O)(=O)c1ccc(C)cc1 | -0.9 | -15.5 | 18.7 | 30.0* | 9.4 | 21.2
COc1ccc(-c2nc3c(s2)CN(S(C)(=O)=O)CC3)cc1OC | 7.8 | 6.5 | 2.3 | -59.1 | 16.7 | nt
CCN(CC)c1ccc(C(=O)O)cc1 | 4.6 | 2.6 | 5.7 | 3.3 | -6.3 | nt
Cc1cccc(C)c1-n1c(C)cc(/C=N\NC(=O)CC(=O)NC2CCCCC2)c1C | nt | nt | nt | 31.1* | nt | -4.2
Cc1ccc(S(=O)(=O)Nc2c(C)n(C)n(-c3ccccc3)c2=O)cc1C(=O)OC(C)C(=O)N(C)c1ccccc1 (centres undefined) | 7.5 | 5.3 | -6.0 | -1.1 | -6.1 | nt
Cc1cc(C)c(S(=O)(=O)NC[C@@H](c2ccco2)S(=O)(=O)c2ccc(F)cc2)c(C)c1 | nt | nt | nt | nt | 1.0 | nt
CCN1CCCc2cc(CCNC(=O)C(=O)NC(C)(C)C)ccc21 | nt | nt | nt | nt | 52.1 | nt
SMILES | Mtb hypoxia inh | ugtP null kill | Sa RN4220 lethal | CCHF vOTU inh-1 | PriA SSB inh | CCHF vOTU inh-2
CC(=O)N(N=C1Sc2ccccc2C1=O)c1ccccc1 | nt | 0.5 | 0.9 | nt | 37.0 | nt
O=C(O)COc1ccc2c(c1)O/C(=C\c1cccc(Br)c1)C2=O | nt | nt | nt | nt | -8.0 | nt
COc1cc(C(N)=O)ccc1OCc1ccccc1 | nt | 3.0 | 1.3 | 29.9* | -16.4 | -27.0
O=C(NC1(O)C(=O)c2ccccc2C1=O)c1ccc(C(F)(F)F)cc1 | -2.0 | 2.4 | 3.1 | 81.2* | 7.8 | 34.7*
COCc1nnc(NC(=O)c2ccc(S(=O)(=O)N3CCCc4ccccc43)cc2)o1 | -9.3 | 9.1 | 29.0 | 2.4 | 7.5 | nt
O=C(O)Cn1cc(/C=N/NC(=O)c2cc3cc(Br)ccc3o2)c2ccccc21 | nt | nt | nt | 31.5* | i | -0.5
CS(=O)(=O)c1ccc2nc(NC(=O)c3ccccc3Cl)sc2c1 | -0.8 | -3.4 | -9.0 | -2.0 | -7.4 | nt
COc1ccc([N+](=O)[O-])cc1C=NNC(=O)/C(=C\c1cccs1)NC(=O)c1ccccc1 | -6.3 | 3.0 | -3.7 | nt | -1.1 | nt
C=CCC[C@H](Cc1ccc(F)cc1)C(=O)OC[C@@H](Cc1c[nH]c2ccccc12)NC(=O)[C@@H](CC=C)CC(=O)N(CCO)Cc1ccccc1 | nt | nt | nt | 32.1* | 0.2 | 7.9
FC(F)(F)c1cccc(Cn2c3[n+](c4ccc(C(F)(F)F)cc42)CCCCC3)c1 | -2.9 | 2.5 | 6.4 | 7.8 | -4.0 | nt
CCOC(=O)c1c(CSC(=N)N)n(-c2ccc(C)cc2)c2cc(Br)c(OC(C)=O)cc12 | nt | -25.1 | 0.3 | 45.8* | 10.4 | -1.8
C=C(C)COc1ccc(-c2nc(N)ncc2-c2ccc(OC)cc2)c(O)c1 | nt | -0.1 | -7.2 | 29.8* | nt | -8.0
CCCCCCCCN1C(=O)[C@H](CC(=O)NCc2ccccc2)C[C@@]2(C(=O)OCC)CCCC=C12 | nt | nt | nt | 32.6* | nt | 5.4
Cc1ccc(C)c(N2CCN(C(=O)CCc3nc(-c4ccccc4C)no3)CC2)c1 | -10.0 | 11.5 | 2.9 | 35.6* | 2.7 | 4.2
CCCCC[C@@H]1C=C(C(=O)O)[C@H](c2ccc(Cl)c(Cl)c2)N1S(=O)(=O)c1ccc(C)cc1 | -3.7 | 19.1 | 27.5 | 37.2* | 6.8 | 21.0
COc1cc(OC)cc(-c2c(-c3cccs3)c3cc(Br)ccc3n2C)c1 | -3.3 | -0.9 | -11.3 | 30.7* | -23.6 | -27.9
Cc1cccc(C)c1-n1cccc1/C=C1/C(=N)N2C(=NC1=O)SN=C2S(C)(=O)=O | 7.0 | 25.2 | 27.7 | 35.1* | 2.1 | 23.0
CC1=CC(C)(C)N2C(=O)C(=Nc3ccc(O)cc3)c3cccc1c32 | 12.1 | 1.4 | 7.2 | 81.6* | 39.7* | -10.1
COc1ccc(-c2nc3c4cnn(-c5cc(C)cc(C)c5)c4ncn3n2)c(O)c1 | nt | nt | nt | nt | -22.0 | nt
CCOC(=S)NC(=O)c1sc2ccccc2c1Cl | 9.7 | -9.5 | 8.6 | 33.9* | 0.2 | -3.1
COc1ccc(OC)c(S(=O)(=O)Nc2ccc3c(c2)N(C)C(=O)C(C)(C)CO3)c1 | nt | nt | nt | nt | 0.0 | nt
Nn1cnnc1N/N=C/c1ccc(F)cc1 | nt | nt | nt | 91.7* | nt | -17.6
C=CCn1c(NS(=O)(=O)c2ccccc2)c(S(=O)(=O)c2ccc(C)cc2)c2nc3ccccc3nc21 | 5.6 | -4.4 | 9.7 | 32.5* | 18.3 | -14.1
CC(=O)N(/N=C1\Sc2ccccc2C1=O)c1cccc(C)c1 | nt | nt | nt | 36.4* | nt | 37.0*
O=C(/C(C=Nc1ccc(F)cc1)=C(/O)c1ccco1)C(F)(F)F | 11.8 | 4.0 | 6.2 | 32.7* | nt | -6.2
SMILES | Mtb hypoxia inh | ugtP null kill | Sa RN4220 lethal | CCHF vOTU inh-1 | PriA SSB inh | CCHF vOTU inh-2
O=C1C2C3C=CC(CC3)C2C(=O)N1N=Cc1ccc(O)c(O)c1 (centres undefined) | -3.3 | 0.2 | 0.2 | nt | -3.8 | nt
O=C(NCc1ccco1)c1ccccc1F | 10.6 | -0.8 | 2.2 | -4.8 | -4.7 | nt
Cc1ccc(C2(c3ccc(C)cc3)CC2C(=O)Nc2ccc([N+](=O)[O-])cc2O)cc1 (centres undefined) | 0.5 | 99.6* | 100.5* | 33.7* | 9.9 | -5.1
CC1(Cc2ccccc2OC(F)(F)F)C(=O)Nc2ccc(OC(F)(F)F)cc21 (centres undefined) | nt | nt | nt | 32.9* | nt | 10.3
O=C(NCCn1cnc2ccsc2c1=O)c1cc(-c2cccnc2)on1 | nt | nt | nt | nt | -6.0 | nt
O=C(NCc1cc(-c2ccccc2)on1)c1ccco1 | nt | nt | nt | nt | -13.0 | nt
COc1cc(C2Nc3cccc4cccc(c34)N2)ccc1O | 10.4 | 10.6 | 0.1 | 40.7* | 4.8 | 24.2

Screens as filed in PubChem.
